Measured values published in PubChem BioAssay.
Calls of active or inactive are those of the source.

system: XIP peptide (Xip251-270) binding; test: XIP fragment 251-270 binding compounds – biochemical, small-molecule microarray, fluorescence 635/667 nm, 0.1 µg/mL protein, primary screen (AID 1182); conditions: fluorescent protein binding, 635 nm, higher = more signal, called active from +8 up or from −8 down

Composite z-score, inactive:
COc1cc([C@@H]2N[C@H](C(=O)O)Cc3c2[nH]c2ccccc32)cc(OC)c1OC -0.374
CCN1C(C)=C(C(=O)OC)[C@@H](c2ccccc2)N2C(=O)[C@@]3(C(=O)OC)O[C@@]12[C@@H]1C(=O)CCC[C@@H]13 -0.147
Cc1ccc(S(=O)(=O)c2cc3oc2CC[C@@H](CO)NC(=O)N(C)Cc2cn(nn2)C[C@H](Cc2ccccc2)NC3=O)cc1 -0.126
Cc1ccc(S[C@]2(C(=O)O)CC(=O)N(Cc3ccccc3)[C@@H]2c2ccc(CO)cc2)cc1 -0.242
C=CCC(OC(C)=O)[C@@H]1[C@@H](N(Cc2cc3ccccc3o2)C(=O)Cc2ccc(F)cc2)c2cc(OCCCO)ccc2N1C(=O)c1ccc(-c2ccccc2)cc1 (stereo partly specified) -0.618
COC(=O)[C@@]1(Cc2ccc(OC)cc2)[C@H]2c3cc(C(=O)N(C)C)n(Cc4ccc(C)c(F)c4F)c3C[C@H]2CN1C(=O)c1ccccc1 -0.0903
CN1C(=O)C2C=CC(C(O)c3ccc(N(C)C)cc3)N(Nc3ccc([N+](=O)[O-])cc3[N+](=O)[O-])C2C1=O (stereo unspecified) 0.695
CN1C2C=C(c3ccc(CO)cc3)C(C3C(=O)N(C(N)=O)C(=O)C32)C1c1cccs1 (stereo unspecified) 0.549
C#CCCCON=C1C[C@@H](O)[C@@H](O)[C@@H]2[C@@H]3C(=O)N(Cc4ccc5c(c4)OCO5)C(=O)[C@@H]3CC[C@H]12 0.892
C=C(COC)/C(=C/C[C@@H](OC(=O)c1ccncc1)c1ccc(OCCO)cc1)c1cc(C(=O)OC)ccc1OC 1.08
CO[C@H]1COC(=O)[C@H](CCSC)NC(=O)CC=C[C@@H](C)COC(=O)[C@@H](OCc2ccccc2)C=C[C@@H]1C 0.786
CN(C)CCCC[C@@H]1NC(=O)[C@@H]2C[C@H](C(=O)O)[C@H](c3ccc(O)cc3)N2C1=O 0.646
O=[N+]([O-])c1ccc(C[n+]2ccc3ccc(O)cc3c2)o1 1.14
COCCOC(=O)N1C(=O)[C@@]2(c3cc(C#CCNC(N)=O)ccc31)[C@H](c1ccc(OCCO)cc1)N1[C@H](c3ccccc3)[C@H](c3ccccc3)OC(=O)[C@H]1[C@@H]2C(=O)N1CCCCCCC1 0.067
CO[C@@H]1COC(=O)CC=C[C@H](C)COC(=O)[C@H](Cc2ccccc2)NC(=O)CC=C[C@H]1C 0.717
CC(C)=C1C(=O)C(c2ccccc2)=C2CN3C(=O)N(CCc4ccccc4)C(=O)[C@]3(Cc3ccccc3)[C@H]21 -0.315
COCCCNC(=O)[C@@]1(Sc2ccc(C)cc2)CC(=O)N(Cc2cc(C(F)(F)F)cc(C(F)(F)F)c2)[C@@H]1c1ccc(CO)cc1I -0.291
COc1ccc([Si](C)(C)[C@H]2[C@H](CC(=O)N3Cc4ccccc4C[C@H]3CO)O[C@@]3(C(=O)N(Cc4cccc(N5CCOC5=O)c4)c4ccccc43)[C@@H]2C)cc1 0.873
CO[C@@H]1COC(=O)[C@@H]2CCCN2C(=O)CC=C[C@@H](C)[C@H](OC)COC(=O)[C@@H]2CCCN2C(=O)CC=C[C@H]1C 0.284
CO[C@H]1O[C@H](CO)[C@@H](OC(=O)CCc2ccccc2)[C@@H]2OC(=O)[C@H](Cc3cccc(Br)c3)C/C=C/C[C@@H](Cc3cccc(Br)c3)C(=O)O[C@@H]12 0.0304
CO[C@H]1COC(=O)CC=C[C@H](C)[C@@H](OC)COC(=O)[C@H](Cc2ccccc2)NC(=O)CC=C[C@@H]1C -0.254
CCCC=C(CCC)[C@@H](NC(=O)c1ccccc1)c1ccccc1 -1.3
COc1ccc(-c2ccccc2[C@@H]2N[C@H](C(=O)O)CC[C@H]2C)cc1 0.351
CO[C@@H]1COC(=O)CC=C[C@@H](C)[C@H](OC)COC(=O)CC=C[C@H]1C -0.583
Cc1ccc(S[C@]2(C(=O)NCCCN(C)C)CC(=O)N(C3CCCCC3)[C@@H]2c2ccc(CO)cc2I)cc1 -0.605
COCCOC(=O)N1C(=O)[C@@]2(c3cc(C#CCCO)ccc31)[C@H](c1ccc(OCCO)cc1)N1[C@H](c3ccccc3)[C@H](c3ccccc3)OC(=O)[C@H]1[C@@H]2C(=O)NC[C@H](O)c1ccccc1 0.405
COCCOC(=O)N1C(=O)[C@@]2(c3cc(C#CCC(C(=O)OC)C(=O)OC)ccc31)[C@H](c1ccccc1OCCO)N1[C@H](c3ccccc3)[C@H](c3ccccc3)OC(=O)[C@H]1[C@@H]2C(=O)N1CCCCCCC1 0.856
O=C(CS)NCCCCCNC(=O)[C@H]1C[C@H]2C(=O)N3CCC[C@H]3C(=O)N2[C@H]1c1ccc(O)cc1 0.215
CCOC(=O)C[C@H]1[C@H](OC(=O)c2cc3ccccc3oc2=O)[C@@H](NC(=O)C2CCCCC2)c2cc(OCCCO)ccc2N1C(=O)c1ccc2ccccc2n1 -0.0413
C[C@@H]1CC[C@H]2C(=O)N3CCC[C@H]3C(=O)N2[C@H]1c1ccc(Br)cc1 0.557
O=C1C[C@@](C(=O)NC2CC2)(c2ccc([N+](=O)[O-])cc2)[C@@H](c2ccc(CO)cc2I)N1CC12CC3CC(CC(C3)C1)C2 0.479
CCC#CCN(Cc1ccccc1Br)[C@H](/C=C/c1ccccc1)[C@@H](O)Cc1ccccc1 -0.276
CC(C)(C)OC(=O)CC[C@]1(C(=O)N2CCCCC2)N=C(c2ccc(OCCCO)cc2)O[C@H]1c1ccccc1 1.24
C[C@@H]1CC[C@H]2C(=O)N3[C@@H](CC[C@@H](C)[C@@H]3c3cccc(N4CCOCC4)c3)C(=O)N2[C@H]1c1cccc(N2CCOCC2)c1 0.66
C=C(/C(=C/C[C@@H](OC(=O)c1ccncc1)c1ccc(CO)o1)c1cnc2ccccc2c1)C(C)C 1.11
C[C@@H]1NC(=O)CC=C[C@@H](C)[C@@H]2C=C[C@H](O)[C@@H](COC(=O)[C@H](C)NC(=O)CC=C[C@@H](C)[C@@H]3C=C[C@H](O)[C@@H](COC1=O)O3)O2 -0.217
